Measurements taken from PubChem BioAssay AID1159580 (chemical genetic matrix, 2015).
About 2,000 (36%) of roughly 5,500 compounds were called active. Not shown: some 18% with an inconclusive outcome. No stated cut-off is given here; in the data, active means normalized growth mostly below about 0.91 (no sharp cut-off); inconclusive means no clear call, values can overlap the other calls; inactive means mostly above about 0.92. Some of the results follow.

Experiment: chemical genetic growth profiling, strain panel (AID 1159580);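 further: tested at 20 µM; growth read once vehicle control cultures reached saturation at 30 °C; 1 = growth at the plate median or of vehicle wells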
Settings: growth OD

Measured: normalized growth

CNNC
inactive: S. cerevisiae deletion strains, locus YJR075W, strain HOC1, stronger effect = lower value 1.02 | S. cerevisiae deletion strains, locus YKL009W, strain mrt4, stronger effect = lower value 0.981 | S. cerevisiae deletion strains, locus YKL068W, stronger effect = lower value 1.01 | S. cerevisiae deletion strains, locus YKL085W, strain MDH1 (second series), stronger effect = lower value 1.01 | S. cerevisiae deletion strains, locus YKL085W, strain MDH1, stronger effect = lower value 1.01 | S. cerevisiae deletion strains, locus YKL160W, strain elf1, stronger effect = lower value 0.99 | S. cerevisiae deletion strains, locus YKL190W, strain CNB1, stronger effect = lower value 1.02 | S. cerevisiae deletion strains, locus YKR001C, strain vps1, stronger effect = lower value 1.01 | S. cerevisiae deletion strains, locus YKR026C, strain gcn3, stronger effect = lower value 1.02 | S. cerevisiae deletion strains, locus YKR091W, strain srl3, stronger effect = lower value 1.02 | S. cerevisiae deletion strains, locus YLL001W, strain dnm1, stronger effect = lower value 1.02 | S. cerevisiae deletion strains, locus YLL026W, stronger effect = lower value 1 | S. cerevisiae deletion strains, locus YLL041C, strain sdh2, stronger effect = lower value 1.02 | S. cerevisiae deletion strains, locus YLR027C, strain aat2, stronger effect = lower value 1.01 | S. cerevisiae deletion strains, locus YLR039C, strain RIC1, stronger effect = lower value 1.09 | S. cerevisiae deletion strains, locus YLR058C, strain SHM2, stronger effect = lower value 1.02 | S. cerevisiae deletion strains, locus YLR102C, strain apc9, stronger effect = lower value 0.998 | S. cerevisiae deletion strains, locus YLR221C, strain rsa3, stronger effect = lower value 1.01 | S. cerevisiae deletion strains, locus YLR258W, strain gsy2, stronger effect = lower value 1.01 | S. cerevisiae deletion strains, locus YLR262C, strain YPT6 (second series), stronger effect = lower value 1.01 | S. cerevisiae deletion strains, locus YLR262C, strain YPT6, stronger effect = lower value 1.09 | S. cerevisiae deletion strains, locus YLR268W, strain sec22, stronger effect = lower value 1.02 | S. cerevisiae deletion strains, locus YLR320W, strain mms22, stronger effect = lower value 1.01 | S. cerevisiae deletion strains, locus YLR330W, strain CHS5, stronger effect = lower value 1.02 | S. cerevisiae deletion strains, locus YLR342W, strain FKS1 (second series), stronger effect = lower value 1.01 | S. cerevisiae deletion strains, locus YLR342W, strain FKS1, stronger effect = lower value 1.01 | S. cerevisiae deletion strains, locus YLR357W, strain rsc2, stronger effect = lower value 0.986 | S. cerevisiae deletion strains, locus YLR370C, strain arc18, stronger effect = lower value 1.01 | S. cerevisiae deletion strains, locus YLR371W, strain rom2, stronger effect = lower value 1 | S. cerevisiae deletion strains, locus YLR384C, strain iki3, stronger effect = lower value 1.01 | S. cerevisiae deletion strains, locus YLR418C, strain cdc73, stronger effect = lower value 0.997 | S. cerevisiae deletion strains, locus YML016C, strain PPZ1, stronger effect = lower value 1.02 | S. cerevisiae deletion strains, locus YML032C, strain rad52, stronger effect = lower value 0.97 | S. cerevisiae deletion strains, locus YML120C, strain ndi1, stronger effect = lower value 1.03 | S. cerevisiae deletion strains, locus YML124C, strain tub3, stronger effect = lower value 1.01 | S. cerevisiae deletion strains, locus YMR058W, strain fet3, stronger effect = lower value 1.01 | S. cerevisiae deletion strains, locus YMR078C, strain ctf18, stronger effect = lower value 0.994 | S. cerevisiae deletion strains, locus YMR125W, strain sto1, stronger effect = lower value 1 | S. cerevisiae deletion strains, locus YMR129W, stronger effect = lower value 0.999 | S. cerevisiae deletion strains, locus YMR205C, strain PFK2, stronger effect = lower value 1.02 | S. cerevisiae deletion strains, locus YMR223W, strain ubp8, stronger effect = lower value 1 | S. cerevisiae deletion strains, locus YMR231W, strain pep5, stronger effect = lower value 1.01 | S. cerevisiae deletion strains, locus YMR263W, strain SAP30, stronger effect = lower value 1.03 | S. cerevisiae deletion strains, locus YMR307W, strain GAS1, stronger effect = lower value 1.04 | S. cerevisiae deletion strains, locus YNL067W, strain RPL9B, stronger effect = lower value 1.03 | S. cerevisiae deletion strains, locus YNL071W, strain lat1, stronger effect = lower value 0.989 | S. cerevisiae deletion strains, locus YNL128W, strain TEP1, stronger effect = lower value 1.03 | S. cerevisiae deletion strains, locus YNL153C, strain GIM3, stronger effect = lower value 1.03 | S. cerevisiae deletion strains, locus YNL209W, strain ssb2, stronger effect = lower value 1.01 | S. cerevisiae deletion strains, locus YNL233W, strain BNI4, stronger effect = lower value 1.03 | S. cerevisiae deletion strains, locus YNL248C, strain rpa49, stronger effect = lower value 1.03 | S. cerevisiae deletion strains, locus YNL250W, strain rad50, stronger effect = lower value 0.997 | S. cerevisiae deletion strains, locus YNL271C, strain bni1, stronger effect = lower value 1.01 | S. cerevisiae deletion strains, locus YNL298W, strain CLA4, stronger effect = lower value 0.994 | S. cerevisiae deletion strains, locus YNL307C, strain MCK1, stronger effect = lower value 0.998 | S. cerevisiae deletion strains, locus YNL322C, strain KRE1 (second series), stronger effect = lower value 1.02 | S. cerevisiae deletion strains, locus YNL322C, strain KRE1, stronger effect = lower value 1.03 | S. cerevisiae deletion strains, locus YNR049C, strain mso1, stronger effect = lower value 1 | S. cerevisiae deletion strains, locus YNR052C, strain pop2, stronger effect = lower value 0.994 | S. cerevisiae deletion strains, locus YOL006C, strain TOP1, stronger effect = lower value 1.08 | S. cerevisiae deletion strains, locus YOL012C, strain htz1 1.09 | S. cerevisiae deletion strains, locus YOL147C, strain pex11, stronger effect = lower value 0.995 | S. cerevisiae deletion strains, locus YOR001W, strain rrp6, stronger effect = lower value 1.02 | S. cerevisiae deletion strains, locus YOR061W, strain CKA2, stronger effect = lower value 1.02 | S. cerevisiae deletion strains, locus YOR069W, strain VPS5, stronger effect = lower value 1.01 | S. cerevisiae deletion strains, locus YOR070C, strain gyp1, stronger effect = lower value 1.01 | S. cerevisiae deletion strains, locus YOR080W, strain dia2, stronger effect = lower value 0.99 | S. cerevisiae deletion strains, locus YOR083W, strain WHI5, stronger effect = lower value 1.01 | S. cerevisiae deletion strains, locus YOR106W, strain vam3, stronger effect = lower value 1.02 | S. cerevisiae deletion strains, locus YOR136W, strain idh2, stronger effect = lower value 0.994 | S. cerevisiae deletion strains, locus YOR144C, strain elg1, stronger effect = lower value 1 | S. cerevisiae deletion strains, locus YOR184W, strain ser1, stronger effect = lower value 1 | S. cerevisiae deletion strains, locus YOR265W, strain rbl2, stronger effect = lower value 1.02 | S. cerevisiae deletion strains, locus YOR270C, strain vph1, stronger effect = lower value 1.1 | S. cerevisiae deletion strains, locus YOR290C, strain snf2, stronger effect = lower value 1.03 | S. cerevisiae deletion strains, locus YOR316C, strain cot1, stronger effect = lower value 1.01 | S. cerevisiae deletion strains, locus YPL051W, strain arl3, stronger effect = lower value 1 | S. cerevisiae deletion strains, locus YPL055C, strain LGE1, stronger effect = lower value 1.06 | S. cerevisiae deletion strains, locus YPL078C, strain atp4, stronger effect = lower value 1.01 | S. cerevisiae deletion strains, locus YPL106C, strain sse1, stronger effect = lower value 1 | S. cerevisiae deletion strains, locus YPL240C, strain hsp82, stronger effect = lower value 1.01 | S. cerevisiae deletion strains, locus YPL241C, strain CIN2, stronger effect = lower value 1.02 | S. cerevisiae deletion strains, locus YPR119W, strain clb2, stronger effect = lower value 1 | S. cerevisiae deletion strains, locus YPR141C, strain kar3, stronger effect = lower value 1.01 | S. cerevisiae deletion strains, locus YPR163C, strain tif3, stronger effect = lower value 0.994 | S. cerevisiae deletion strains, locus YPR167C, strain met16, stronger effect = lower value 1 | S. cerevisiae deletion strains, strain wtn01, stronger effect = lower value 1.02 | S. cerevisiae strains, strain wild type, stronger effect = lower value 1.01
